From PubChem BioAssay (NCATS)
Results filed as inconclusive are left out. Unmarked numbers belong to inactive results. Active and inactive are the calls of the source. The call rests on the fitted dose curve; in most records, active means well fitted inhibition curve with a large enough effect; inconclusive means small, poorly fitted or top-dose-only effect; inactive means flat fitted curve, though single readings scatter. Where a SMILES comes first, the peptide text is derived from it. Bridges are numbered along the chain shown (N, C = ends). [ ]: non-standard residue; d: D form. The star is where a group is joined. ξ: configuration not given here. d(aThr) = C[C@@H](O)[C@@H](N)C(=O)O; ξThr(3R) = C[C@@H](O)C(N)C(=O)O; pGlu = O=C1CC[C@@H](C(=O)O)N1; X3 = CC[C@@H](C)CCCCC(=O)*; dDab = NCC[C@@H](N)C(=O)O

Target: Voltage-gated inwardly rectifying potassium channel KCNH2 (Homo sapiens) (UniProt Q12809)
Assay: qHTS Assay for Small Molecule Inhibitors of the Human hERG Channel Activity (AID 588834);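 further: lower thallium flux fluorescence means stronger hERG block; nearly all actives have a fitted effect of over 50% in size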; on activity change, negative = inhibition: top concentration of the series differs between compounds
Details: U2OS BacMam hERG, FluxOR thallium flux fluorescence; series mostly up to 46.1 µM; activity change, negative = inhibition: at the top concentration
Summary of the method: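 hERG block measured as reduced thallium-dye (FluxOR) fluorescence after stimulation buffer addition, read over 2 min. Cells were hERG-BacMam-transduced U2OS exposed to compound ~10 min […]; concentration-response fitted with Hill equation for AC50.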
On the % scale 0 is the no-effect control and ±100 the full control effect; potency means the concentration at half of the fitted maximal effect.

Sequence of Voltage-gated inwardly rectifying potassium channel KCNH2 (Homo sapiens) (Q12809 whole entry, looked up): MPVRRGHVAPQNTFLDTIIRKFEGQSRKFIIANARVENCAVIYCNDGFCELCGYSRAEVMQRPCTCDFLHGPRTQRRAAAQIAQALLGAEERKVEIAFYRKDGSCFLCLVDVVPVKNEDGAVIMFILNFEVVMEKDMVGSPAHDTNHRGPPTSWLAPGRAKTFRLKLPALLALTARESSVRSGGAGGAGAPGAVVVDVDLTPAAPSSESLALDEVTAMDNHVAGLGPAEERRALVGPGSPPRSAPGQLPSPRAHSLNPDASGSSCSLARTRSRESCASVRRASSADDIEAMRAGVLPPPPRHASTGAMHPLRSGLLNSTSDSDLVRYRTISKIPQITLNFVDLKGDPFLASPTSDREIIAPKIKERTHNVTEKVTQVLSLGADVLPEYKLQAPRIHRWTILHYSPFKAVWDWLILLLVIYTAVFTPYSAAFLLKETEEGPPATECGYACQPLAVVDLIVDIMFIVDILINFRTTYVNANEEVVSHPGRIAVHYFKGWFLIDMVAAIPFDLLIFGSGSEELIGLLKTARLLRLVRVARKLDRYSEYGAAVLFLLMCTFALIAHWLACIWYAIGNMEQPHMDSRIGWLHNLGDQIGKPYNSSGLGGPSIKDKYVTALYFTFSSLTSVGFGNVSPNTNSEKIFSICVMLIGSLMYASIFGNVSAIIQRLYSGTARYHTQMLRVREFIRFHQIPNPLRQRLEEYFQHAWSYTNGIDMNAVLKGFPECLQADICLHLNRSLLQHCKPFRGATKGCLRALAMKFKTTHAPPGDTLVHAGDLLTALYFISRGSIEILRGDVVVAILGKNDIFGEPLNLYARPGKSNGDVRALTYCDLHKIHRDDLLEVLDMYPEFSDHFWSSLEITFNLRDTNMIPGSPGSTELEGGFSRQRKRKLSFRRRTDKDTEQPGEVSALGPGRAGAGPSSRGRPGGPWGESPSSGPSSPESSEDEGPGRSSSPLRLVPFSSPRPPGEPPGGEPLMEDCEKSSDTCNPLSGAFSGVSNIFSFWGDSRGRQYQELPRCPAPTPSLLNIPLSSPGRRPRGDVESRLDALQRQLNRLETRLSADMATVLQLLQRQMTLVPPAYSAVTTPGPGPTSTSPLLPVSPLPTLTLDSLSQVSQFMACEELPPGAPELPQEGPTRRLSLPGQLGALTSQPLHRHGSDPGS

SMILES | activity change, negative = inhibition | Potency
OC[C@H]1OC([S-])[C@H](O)[C@@H](O)[C@@H]1O.[Au+] (stereo partly specified) | 5.42% | –
CN[C@@H]1[C@@H](O[C@H]2O[C@H](CO)[C@@H](N)[C@H](O)[C@H]2O)O[C@H]2C[C@@H](N)[C@@H](O[C@H]3[C@H](O)[C@@H](O)[C@H](N)C[C@@H]3N)O[C@@H]2[C@@H]1O | 2.33% [at 20.6 µM] | –
CCN(CC)CCOCCOC(=O)C(CC)(CC)c1ccccc1 | – | 14.1 µM (active)
OC[C@@H](O)C(O)[C@H](O)CO | -11.7% | –
CCCCC(=O)O[C@H]1CC[C@H]2[C@@H]3CCc4cc(O)ccc4[C@H]3CC[C@]12C | -14.4% | –
COc1ccc2c(c1)N(C[C@H](C)CN(C)C)c1ccccc1S2 | – | 8.91 µM (active)
O=[N+]([O-])O[C@@H]1CO[C@H]2[C@@H]1OC[C@@H]2O | 4.03% | –
CC[C@H](CC[C@@H](C)[C@H]1CC[C@H]2[C@@H]3CC=C4C[C@@H](O)CC[C@]4(C)[C@H]3CC[C@]12C)C(C)C | -0.0834% | –
CC(C)[C@@H](C)/C=C/[C@@H](C)[C@H]1CC[C@H]2/C(=C/C=C3\C[C@@H](O)CC[C@@H]3C)CCC[C@]12C | 16.1% | –
C#C[C@]1(O)CC[C@H]2[C@@H]3CCC4=C(CCC(=O)C4)[C@H]3CC[C@@]21C | 16.2% [at 20.6 µM] | –
O=C(OC[C@H]1O[C@](O)(COC(=O)c2cccnc2)[C@@H](OC(=O)c2cccnc2)[C@@H]1OC(=O)c1cccnc1)c1cccnc1 | -18.3% | –
CC[C@@H](C)[C@H](N)C(=O)O | 17.3% | –
CNCC(O)c1ccc(OC(=O)C(C)(C)C)c(OC(=O)C(C)(C)C)c1 (stereo unspecified) | -7.91% [at 20.6 µM] | –
CC1(C)[C@@H]2CC[C@@]1(C)[C@H](OC(=O)CSC#N)C2 | -1.84% | –
C[C@@H]1C[C@H]2[C@@H]3CCC4=CC(=O)C=C[C@]4(C)[C@@]3(F)[C@@H](O)C[C@]2(C)[C@@]1(O)C(=O)COC(=O)c1cccc(S(=O)(=O)O)c1 | 16.2% | –
C=N[C@@H](C(=O)N[C@@H]1C(=O)N2[C@@H]1SC(C)(C)[C@@H]2C(=O)O)c1ccccc1 | 10.4% | –

SMILES | activity change, negative = inhibition | Potency
CC[C@@H](C)CCCCC(=O)N[C@H](CCN)C(=O)N[C@@H](C(=O)N[C@H](CCN)C(=O)N[C@@H]1CCNC(=O)C([C@@H](C)O)NC(=O)[C@@H](CCN)NC(=O)[C@@H](CCN)NC(=O)[C@@H](CC(C)C)NC(=O)[C@@H](Cc2ccccc2)NC(=O)[C@@H](CCN)NC1=O)[C@@H](C)O (stereo partly drawn) (X3-[dDab][d(aThr)][dDab][dDab][dDab][dF][dL][dDab][dDab][ξThr(3R)]; lactam 4-C) | 2.11% | –
CC1=CC(=C(c2ccc(N)cc2)c2ccc(N)cc2)C=CC1=N | -27.1% | –
CC(=NCc1ccccc1)c1ccccc1O | 17.8% | –
CNC(C)CCC=C(C)C (stereo unspecified) | – | 1.58 µM (active)
NC(N)=NCC1COC2(CCCCC2)O1 (stereo unspecified) | -3.48% [at 20.6 µM] | –
CC1CCCC(C)N1NC(=O)c1ccc(Cl)c(S(N)(=O)=O)c1 (stereo unspecified) | -3.38% [at 20.6 µM] | –
NC(=O)OCC(O)COc1ccc(Cl)cc1 (stereo unspecified) | 2.72% [at 20.6 µM] | –
O=C1CC[C@@H](C(=O)N[C@H]2C[C@@H]2c2ccccc2)N1 | 21.5% | –
CC1CS(=O)(=O)CCN1/N=C/c1ccc([N+](=O)[O-])o1 (stereo unspecified) | 13% [at 20.6 µM] | –
CCCCC[C@H](O)/C=C/[C@H]1[C@H](O)CC(=O)[C@@H]1CCCCCCC(=O)O | 22.1% [at 20.6 µM] | –
C[C@@H]1C/C=C/C=C/C=C/C=C/[C@H](O[C@@H]2O[C@H](C)[C@@H](O)[C@H](N)[C@@H]2O)C[C@@H]2O[C@](O)(C[C@@H](O)C[C@H]3O[C@@H]3/C=C/C(=O)O1)C[C@H](O)[C@H]2C(=O)O | -11.6% | –
CC[C@H](C)[C@H](NC(=O)[C@H](Cc1ccccc1)NC(=O)[C@H](C)NC(=O)[C@H](CC(=O)O)NC(=O)[C@H](CCCCN)NC(=O)[C@H](CO)NC(=O)[C@@H]1CCCN1C(=O)[C@@H]1CCC(=O)N1)C(=O)NCC(=O)N[C@@H](CC(C)C)C(=O)N[C@@H](CCSC)C(N)=O ([pGlu]PSKDAFIGLM-NH2) | 4.37% | –
COc1ccc([C@@H]2CC(=O)c3c(O)cc(O[C@@H]4O[C@H](CO[C@@H]5O[C@@H](C)[C@H](O)[C@@H](O)[C@H]5O)[C@@H](O)[C@H](O)[C@H]4O)cc3O2)cc1O | 17.6% [at 20.6 µM] | –
Cn1nnnc1SCC1=C(C(=O)O)N2C(=O)[C@@H](NC(=O)[C@H](O)c3ccccc3)[C@H]2SC1 | 6.43% [at 20.6 µM] | –
CC(C)CN(C[C@@H](O)[C@H](Cc1ccccc1)NC(=O)O[C@@H]1CCOC1)S(=O)(=O)c1ccc(N)cc1 | -10.3% | –
